# The full list was thinned out, with hits kept by preference.
# VCAM1 pot: TNF alpha stimulated VCAM1 expression potentiation | HUVEC TNFa-stimulated VCAM-1 immunofluorescence, high-content imaging; scaled per plate to unstimulated/TNFa-only wells | activation, % at 2 µM | 0.19% of 93,000 active | AID 808;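 active means activation above the screen mean plus 3 SD, with well images confirming the hit on visual review, cut at about 28% in these data, passing the limit was not always enough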;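 further: signal is the number of cytoplasmic VCAM-1 stained grains per positive cell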
# VCAM1 pot conf: potentiators of TNFa-induced VCAM1 expression, confirmation, imaging, HUVEC, triplicate retest; shares compounds with VCAM1 pot; AID 1034; activation, % at 2 µM; 230 tested, under 10 active; HUVEC TNFa-stimulated VCAM-1 immunofluorescence imaging;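 active means activation above 30% in triplicate retests at 2 µM, then confirmed by visual review of the well images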;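 further: scaled per plate between unstimulated and TNFa-stimulated DMSO control wells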
# Numbers without * were called inactive.
SMILES,VCAM1 pot,others
O=C1CN(C(=O)CN2CCCCC2)C(c2ccccc2)c2cc(Br)ccc2N1 (configuration not stated),-46,
COC(=O)c1cc2c(s1)=NC=NP=2(N1CCOCC1)N1CCOCC1,-8,
CCCC(C)C1(CC)C(=O)NC(=Nc2ccccc2OC)NC1=O (configuration not stated),-1,
COc1ccc(Cl)cc1NC1=NCC(C)S1 (configuration not stated),0,
CC(Cc1ccccc1)NC(=O)NC(C)Cc1ccccc1 (configuration not stated),33*,VCAM1 pot conf=-16
C=CCn1c(O)c(C(C)=NCc2cc(OC)cc(OC)c2)c(=O)[nH]c1=O,-7,
O=C(N/N=C1/CN2CCC1CC2)c1cccc(O)c1,3,
CS(=O)(=O)N1CCCC(C(=O)N2CCC3(CC2)OCCO3)C1 (configuration not stated),-1,
Cc1occc1C(=O)N1CCC2(CC1)OCCO2,-5,
C/C(Cl)=C/CC1(CN2CCCC2=O)C(=O)NC(=O)NC1=O,106*,VCAM1 pot conf=-15
CCOC(=O)c1[nH]c(C)c(C(=O)N2CCC3(CC2)OCCO3)c1C,117*,VCAM1 pot conf=-9
Cn1c(=O)cc(OCC(=O)N2CCN(Cc3ccc4c(c3)OCO4)CC2)c2ccccc21,-16,
C=C1N2CCC(CC2)C1(O)c1ccccc1C (configuration not stated),-41,
CCC12CN3CCN(CC(C3)/C1=N\O)C2,8,
CCC(=O)OC1(c2cccc(C)c2)CC(C)N(C)CC1C (configuration not stated),-4,
Cc1ccc(-c2nc3ccccc3c(=O)n2-c2nccs2)cc1,56*,VCAM1 pot conf=-17
COc1ccc(/C=C2\C(=N\O)C3CCN2CC3)cc1,12,
CC1CN=C(Nc2ccc(N(C)C)cc2)S1 (configuration not stated),10,
CCCCC(=O)C1C(=O)NC(=O)NC1=O,5,
Cc1cc(C)c(NC2=NCCCS2)c(C)c1,14,
